# Test system: Vero E6 infected with SARS-CoV-2
# Assay: morphology score (similarity to uninfected cells); higher = more like uninfected cells
# Conditions: 24 h
row,SMILES,morphology score
1,Cc1c(Cl)c(C)[n+]([O-])c(Cl)c1-c1noc(-c2cc(O)c(O)c([N+](=O)[O-])c2)n1 [opicapone] (10 µM),0.125
2,Nc1ccn([C@@H]2O[C@H](CO)[C@@H](O)C2(F)F)c(=O)n1 [gemcitabine] (0.833333 µM),-0.00574
3,COc1ccc(CNC(=O)c2sc3nc(C)cc(C)c3c2N)cc1 (10 µM),-0.0124
4,CN(C)C/C=C/C(=O)Nc1cc2c(Nc3ccc(F)c(Cl)c3)ncnc2cc1O[C@H]1CCOC1 [afatinib] (0.833333 µM),-0.0622
5,CC1(C)S[C@@H]2[C@H](NC(=O)[C@H](N)c3ccccc3)C(=O)N2[C@H]1C(=O)O [ampicillin] (10 µM),0.141
6,c1ccc(CCCN2CCN(CCOC(c3ccccc3)c3ccccc3)CC2)cc1 (10 µM),0.239
7,C[C@@H]1CC(=O)NN=C1c1ccc(NN=C(C#N)C#N)cc1 [levosimendan] (10 µM),-0.109
8,Oc1cccc(Nc2ccc(Nc3cccc(O)c3)nn2)c1 [beta-amyloid-synthesis-inhibitor] (10 µM),0.0822
9,CC(C)C(N)C(=O)O (stereo in doubt) [L-valine] (10 µM),0.0236
10,C[N+](C)(CCOc1ccccc1)Cc1ccccc1 [bephenium-hydroxynaphthoate] (10 µM),0.171
11,COc1cc(Nc2c(C#N)cnc3cc(OCCCN4CCN(C)CC4)c(OC)cc23)c(Cl)cc1Cl [bosutinib] (10 µM),0.00987
12,COc1ccc2c(c1)C(=O)N(CCc1ccc(S(=O)(=O)NC(=O)NC3CCCCC3)cc1)C(=O)C2(C)C [gliquidone] (10 µM),0.283
